Experiment [1] is described as follows: Peg3 promoter reporter inhibitors, retest, confirmation, cell-based, HeLa, luciferase reporter, single concentration (AID 602417). The conditions noted are these: HeLa PEG-Prom luciferase reporter, luminescence, overnight; at 20 µM; stronger effect = higher value.
For experiment [2], the target named is PEG-3 (UniProt Q6IN02). Briefly: Peg3 promoter luciferase inhibitors, potency, dose response, cell-based, HeLa, CREF/GAPDH counter-screen panel (AID 624167). The conditions noted are these: CREF/GAPDH counter-screens; HeLa PEG-Prom luciferase reporter, overnight, run 1, dose range 1, at 100 µM (top of the series) unless noted. Background: Counterscreens check selectivity or assay interference.

Experiment [3] deals with PEG-3 (UniProt Q6IN02). The description is as above. As to conditions: CREF/GAPDH counter-screens; HeLa PEG-Prom luciferase reporter, overnight, run 2, dose range 1, at 100 µM (top of the series) unless noted.
Experiment [4] can be described thus: inhibitors of PAF-induced NF-kB signaling, retest, confirmation, cell-based, GFP fluorescence, single concentration (AID 602472; in the data active means inhibition above about 40%;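 further: stimulus PAF is a Pseudomonas aeruginosa filtrate and not platelet activating factor; plate controls were DMSO wells with stimulus for no effect and unstimulated DMSO wells for full effect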). The conditions noted are these: KKLEB CF airway cells, overnight, at 5 µM, stronger effect = higher value.
The target of experiment [5] is COP9 signalosome complex subunit 5 (Homo sapiens) (UniProt Q92905). Briefly: Csn5 deneddylation inhibitors, confirmation, biochemical, fluorescence polarization, single concentration, SCF-Nedd8OG substrate (AID 720654; in the data active means inhibition above about 50%;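 further: 0% = DMSO with enzyme and 100% = no enzyme wells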). As to conditions: Csn5 deneddylation of SCF-Nedd8OG, 90 min, at 16.6 µM, stronger effect = higher value. (In general: Fluorescence polarisation rises when a labelled molecule tumbles more slowly, as on binding a larger partner.)

Experiment [6] concerns the target 72 kDa type IV collagenase (Homo sapiens) (UniProt P08253). The experiment can be described thus: MMP-2 protease inhibition counter-screen, confirmation, counter-screen for CSN deneddylation inhibitor project, biochemical, fluorescence, single concentration (AID 720655;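 active means corrected plate-normalized z-score of 5 or more, or -5 or less, or inhibition of 15% or more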;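 further: plate controls were DMSO wells with enzyme for no effect and buffer wells lacking MMP-2 for full effect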). The conditions noted are these: recombinant MMP-2, FRET substrate fluorescence, 60 min; at 16.6 µM.

Experiment [7] has as its target Prothrombin (Bos taurus) (UniProt P00735). The experiment can be described thus: bovine thrombin inhibition counter-screen, confirmation, counter-screen for CSN deneddylation inhibitor project, biochemical, fluorescence polarization, single concentration (AID 720656;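 active means inhibition at or above a set limit, with a fluorescence interference ratio between 0.5 and a set maximum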). As to conditions: bovine thrombin cleavage of Ub4-pepOG, at 16.6 µM, stronger effect = higher value.
The subject of experiment [8] is Rat fibroblasts (CREF). The experiment can be described thus: Peg3 promoter luciferase inhibitors, potency, dose response, cell-based, HeLa, CREF/GAPDH counter-screen panel (AID 624167). The conditions noted are these: CREF/GAPDH counter-screens; run 1, dose range 1, at 100 µM (top of the series).
For experiment [9], the system named is Rat fibroblasts (CREF). The description is as above. As to conditions: CREF/GAPDH counter-screens; run 2, dose range 1, at 100 µM (top of the series).
Experiment [10] is described as follows: inhibitors of PAF-induced NFkB signaling in CF airway cells, dose response, cell-based, uHTS hits, panel, cytotoxicity readout (AID 624344). The conditions noted are these: CF bronchial epithelial cells, PAF-induced NFkB reporter inhibition, with PAF, run 1; at 79 µM (top of the series) unless noted.
Test in experiment [11]: as above
The conditions noted are these: CF bronchial epithelial cells, PAF-induced NFkB reporter inhibition, with PAF, run 2; at 79 µM (top of the series) unless noted.

A short description of experiment [12]: HIF-2a reporter inhibitor retest, confirmation, luminescence, 786-0 RCC cells (AID 651580;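 active means mean inhibition across four replicates of at least 40 percent at the single tested concentration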). As to conditions: HIF-2a luciferase reporter luminescence, overnight, at 18.8 µM, stronger effect = higher value. (In general: Reporter assays use an easily measured gene product as a stand-in for the process of interest.)
A short description of experiment [13]: HIF-1a luciferase reporter signal reduction – MiaPaCa-2 cells, single concentration, counter-screen for HIF-2a inhibitor project, confirmation (AID 651589;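 active means mean inhibition of the reporter signal across four replicates at the single tested dose of 50% or more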). As to conditions: MiaPaCa-2 HIF-1a luciferase reporter, desferoxamine, overnight; at 18.8 µM; stronger effect = higher value.
The target in experiment [14] is Tumor necrosis factor receptor superfamily member 10B (Homo sapiens) (UniProt O14763). Briefly: caspase-8 TRAIL sensitization, hit retest, confirmation, cell-based, NB7+caspase-8, with/without TRAIL, luminescence panel (AID 651596; in the data active means activity above about 50%). As to conditions: NB7 neuroblastoma + caspase-8, TRAIL sensitization, luminescence viability, with TRAIL, mean of runs, at 10 µM, stronger effect = higher value.

Test in experiment [15]: as above
The conditions noted are these: NB7 neuroblastoma + caspase-8, without TRAIL, luminescence viability, without TRAIL, mean of runs, at 10 µM.

The other results are listed elsewhere or left out. Calls of active or inactive are those of the source.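 How the source made its calls, unless noted: active means at 20 µM dose, 40% or more inhibition averaged across four replicates; inactive means the rest.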

Sequence of PEG-3 (Q6IN02 whole entry, looked up): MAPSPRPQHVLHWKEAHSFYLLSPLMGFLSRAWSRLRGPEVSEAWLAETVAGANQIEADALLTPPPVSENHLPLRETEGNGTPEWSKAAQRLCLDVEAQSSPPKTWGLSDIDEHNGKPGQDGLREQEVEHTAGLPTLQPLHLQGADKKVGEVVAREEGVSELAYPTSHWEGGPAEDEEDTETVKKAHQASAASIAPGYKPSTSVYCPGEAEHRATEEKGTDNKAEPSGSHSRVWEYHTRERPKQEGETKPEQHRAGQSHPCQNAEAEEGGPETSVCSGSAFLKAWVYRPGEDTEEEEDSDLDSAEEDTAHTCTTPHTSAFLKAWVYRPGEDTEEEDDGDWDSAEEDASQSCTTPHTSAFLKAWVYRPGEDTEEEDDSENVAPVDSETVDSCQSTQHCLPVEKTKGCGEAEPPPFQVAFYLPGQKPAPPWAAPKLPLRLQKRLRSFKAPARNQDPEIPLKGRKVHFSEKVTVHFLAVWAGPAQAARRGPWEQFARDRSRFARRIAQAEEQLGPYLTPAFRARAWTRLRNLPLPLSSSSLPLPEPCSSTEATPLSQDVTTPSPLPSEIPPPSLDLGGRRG
Sequence of COP9 signalosome complex subunit 5 (Homo sapiens) (Q92905 whole entry, looked up, one chain of several): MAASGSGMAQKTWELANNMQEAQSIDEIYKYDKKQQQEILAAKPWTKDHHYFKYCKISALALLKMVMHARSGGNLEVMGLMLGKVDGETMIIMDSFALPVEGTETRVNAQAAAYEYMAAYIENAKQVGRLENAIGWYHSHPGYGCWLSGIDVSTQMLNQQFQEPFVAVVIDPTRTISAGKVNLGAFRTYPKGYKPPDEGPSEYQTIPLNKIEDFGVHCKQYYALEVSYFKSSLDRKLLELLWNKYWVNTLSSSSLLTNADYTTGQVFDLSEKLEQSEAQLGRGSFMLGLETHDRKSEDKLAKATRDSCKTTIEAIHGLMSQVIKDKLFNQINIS
Sequence of Tumor necrosis factor receptor superfamily member 10B (Homo sapiens) (O14763 whole entry, looked up): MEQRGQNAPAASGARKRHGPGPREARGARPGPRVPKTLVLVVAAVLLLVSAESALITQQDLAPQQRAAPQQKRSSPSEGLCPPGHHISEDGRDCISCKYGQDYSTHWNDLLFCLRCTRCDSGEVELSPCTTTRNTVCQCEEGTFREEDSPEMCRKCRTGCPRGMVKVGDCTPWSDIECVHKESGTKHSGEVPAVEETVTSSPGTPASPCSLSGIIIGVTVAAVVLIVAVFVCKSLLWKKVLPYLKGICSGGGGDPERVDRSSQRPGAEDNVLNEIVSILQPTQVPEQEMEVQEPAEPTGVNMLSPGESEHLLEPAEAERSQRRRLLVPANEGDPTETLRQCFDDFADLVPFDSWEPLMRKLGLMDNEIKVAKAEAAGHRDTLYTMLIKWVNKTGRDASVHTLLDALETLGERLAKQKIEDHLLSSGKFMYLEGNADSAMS
Sequence of 72 kDa type IV collagenase (Homo sapiens) (P08253 whole entry, looked up): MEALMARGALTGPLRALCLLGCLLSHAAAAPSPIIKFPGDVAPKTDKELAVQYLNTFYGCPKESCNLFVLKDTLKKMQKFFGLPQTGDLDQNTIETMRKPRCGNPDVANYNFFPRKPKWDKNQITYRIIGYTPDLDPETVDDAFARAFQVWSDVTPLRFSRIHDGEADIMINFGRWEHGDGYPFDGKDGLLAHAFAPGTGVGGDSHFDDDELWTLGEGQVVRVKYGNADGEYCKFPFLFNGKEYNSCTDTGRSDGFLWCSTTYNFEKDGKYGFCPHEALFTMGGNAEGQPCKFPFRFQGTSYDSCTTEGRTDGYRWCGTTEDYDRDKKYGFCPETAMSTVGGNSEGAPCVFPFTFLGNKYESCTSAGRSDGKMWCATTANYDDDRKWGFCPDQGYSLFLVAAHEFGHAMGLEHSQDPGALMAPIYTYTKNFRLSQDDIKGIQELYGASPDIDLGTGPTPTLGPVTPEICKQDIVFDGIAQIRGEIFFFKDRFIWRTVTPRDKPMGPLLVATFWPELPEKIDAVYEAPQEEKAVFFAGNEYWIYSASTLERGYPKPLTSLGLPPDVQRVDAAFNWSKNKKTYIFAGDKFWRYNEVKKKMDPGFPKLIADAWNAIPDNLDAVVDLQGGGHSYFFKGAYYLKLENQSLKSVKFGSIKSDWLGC
Sequence of Prothrombin (Bos taurus) (P00735 whole entry, looked up): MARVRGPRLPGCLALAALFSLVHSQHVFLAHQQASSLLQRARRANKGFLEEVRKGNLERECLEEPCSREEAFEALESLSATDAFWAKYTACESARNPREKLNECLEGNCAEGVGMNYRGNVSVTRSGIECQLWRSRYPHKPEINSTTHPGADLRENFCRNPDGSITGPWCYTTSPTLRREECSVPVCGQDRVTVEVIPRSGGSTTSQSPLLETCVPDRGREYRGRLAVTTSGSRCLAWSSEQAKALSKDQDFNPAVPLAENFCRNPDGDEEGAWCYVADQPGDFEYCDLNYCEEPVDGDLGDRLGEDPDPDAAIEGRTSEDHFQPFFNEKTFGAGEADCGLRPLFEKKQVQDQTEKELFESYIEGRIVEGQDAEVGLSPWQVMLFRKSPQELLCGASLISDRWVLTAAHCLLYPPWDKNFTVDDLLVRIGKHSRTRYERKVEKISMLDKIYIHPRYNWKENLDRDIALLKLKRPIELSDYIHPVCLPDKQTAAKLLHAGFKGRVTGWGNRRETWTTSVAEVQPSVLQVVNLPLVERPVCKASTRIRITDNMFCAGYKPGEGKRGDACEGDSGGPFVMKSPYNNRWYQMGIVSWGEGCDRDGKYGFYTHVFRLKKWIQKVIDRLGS

In general, inhibition refers to the change of the read-out against control, counted positive when it falls. Turning to `COc1ccc(OC)c(Cc2cnc3nc(N)nc(N)c3c2C)c1`, the values for the inhibition in experiment [1], in experiment [2] and in experiment [3] were 66.8% (active), 88.7% and 86.7%, respectively.
Taken in the same sequence, the figures for `c1ccc(C(=NNc2nc3ccccc3s2)c2ccccn2)cc1` were 61% (active), 101% and 102%.
The like results for `O=C(Nc1cccc(-c2cccc(Cl)c2)c1)C1CCN(C2CCC2)CC1` were, in that order, 92.8% (active), 98% and 98.9%.
Taken in the same sequence, the figures for `CCn1cc(CN2CCC(C(=O)Nc3cccc(-c4cccc(Cl)c4)c3)CC2)cn1` were 94.5% (active), 99.1% and 98.3%.
For `CC(C)CN(C(=O)COC(=O)c1ccc2ccccc2c1)c1c(N)n(Cc2ccccc2)c(=O)[nH]c1=O`, the inhibition in experiment [1] is 34.1% (inactive).
Regarding `COc1ccc(NC(=O)c2sc3nc(C)nc(N4CCN(c5ccccn5)CC4)c3c2C)c(OC)c1`, the inhibition in [4] is 38.6% (inactive).
With `COc1ccc2c(c1)c(=Cc1ccc(N(C)C)cc1)c1cc(-c3ccccc3)[n+](C)n12`, the inhibition in [1] was 97.8% (active); in [5] it was 65% (active); in experiment [6] it was 81.7% (active); in experiment [7] it was 67.8% (active); in [2] it was 102%; in experiment [3], 102%. The figures for the inhibition in experiment [8] and in experiment [9] were 99.5% and 100%, respectively.
Take `COc1ccc(CN(C)C(=O)c2cc(-c3ccc(C)cc3C)nc3ccccc23)c(OC)c1OC`: the inhibition was 75.2% (active) in experiment [1]; 61.6% (active) in [4]; 102% in experiment [2]; 102% in experiment [3]; 103% in experiment [10]; 111% in experiment [11].
Regarding `COc1ccc(-c2ccc(CN3C(CC(C)C)C(=O)N(Cc4cn(CC5CCCCC5)nn4)CCS3(=O)=O)cc2)cn1` (stereo not given), in experiment [4], the inhibition was 36.1% (inactive).
As for `Cc1ccc(OCC(=O)c2cc(C)n(Cc3ccco3)c2C)c([N+](=O)[O-])n1`, the inhibition in [1] is 71.5% (active); in [12] it was 64.6% (active); in [13], 82.9% (active); in experiment [2], 58%; in experiment [3] it was 62.9%; in [8], -20.4%. Besides, in [9], the inhibition was -12.2%.
For `O=C(NCCN1CCOCC1)c1ccc(/C=C2\Sc3ccccc3N(Cc3ccc(F)cc3)C2=O)cc1`, the inhibition in experiment [1] is 42.8% (active).
As to `COc1ccc(-c2cc(C(=O)N(C)Cc3ccc(OC)c(OC)c3OC)c3ccccc3n2)cc1OC`, the inhibition in experiment [1] is 60.4% (active); in experiment [2], 68.7%; in [3] it was 72.5%.
Regarding `Cc1ccc(C)c(S(=O)(=O)N2CCN(c3ncnc4sccc34)CC2)c1`, the inhibition in experiment [1] is 69.5% (active); in experiment [2], 90.1%; in experiment [3], 91.3%; in experiment [8], 13.9%; in [9], 74.8%. In addition, the results for the activity in experiment [14] and in experiment [15] were 68.5% and 69%, respectively.
As for `COc1cccc2c1C(=O)c1c(O)c3c(c(O)c1C2=O)CC(O)(C(C)=NNC(=O)c1ccc(Cl)c(Cl)c1)CC3OC1CC(N)C(O)C(C)O1` (stereo not given), the inhibition in experiment [1] is 96.6% (active); in experiment [2], 102%; in [3], 101%; in experiment [8], 99.3%; in experiment [9] it was 98.6%.
As to `CN1OC[C@@H]2CN(S(=O)(=O)c3cccc(C(F)(F)F)c3)[C@H](c3ccc(-c4cc5ccccc5o4)cc3)C[C@@H]21`, the inhibition was 52.7% (active) in experiment [1]; 46.4% (active) in experiment [12]; 75.2% (active) in experiment [13]; 60% in [2]; 73.1% in experiment [3]; 17% in [8]. The inhibition in [9] came to 24.5%.
As for `CC(C)c1ccc2c(c1)c(SC(C)(C)C)c(CC(C)(C)C(=O)O)n2Cc1ccc(Cl)cc1`, the inhibition in experiment [4] is 41.5% (active).
Take `CN(O)C(=S)c1ccccc1`: the inhibition in experiment [1] was 89.1% (active); in [2], 27%; in experiment [3] it was 78.7%; in experiment [8], 0.489%; in [9], -19.9%.
In the case of `CCCCNc1c(-c2cccc(Sc3ccc(OC)cc3)c2)nc2ccccn12`, the inhibition is 95.6% (active) in experiment [1], 94.7% in experiment [2] and 81.9% in experiment [3].
With `CC(C)CC1C(=O)N(Cc2cn(CC3CCCCC3)nn2)CCS(=O)(=O)N1Cc1ccc(-c2ccc(Cl)cc2)cc1` (stereo not given), in experiment [4], the inhibition was 32.8% (inactive).
On the same count and under the same terms, next, `O=C1OC(Oc2ccc(Br)cc2)(c2ccccc2)c2ccccc21` (stereo not given): 4.99% (inactive).
In the case of `Cc1ccc(C(NC(=O)C2CCN(CCOc3ccc(Cl)cc3Cl)CC2)c2ccccn2)cc1` (stereo not given), in experiment [1], the inhibition was 36.9% (inactive).
Take `COc1ccc2[nH]c(=O)c(CN(Cc3cccnc3)S(=O)(=O)c3ccccc3F)cc2c1`: the inhibition in [1] is 56.7% (active); in experiment [4], 86.3% (active); in experiment [10], 109%; in experiment [11], 103%.
